# The supplement of paper PMC9794691
# ± gives the standard deviation of the averaged measurements.
# Test system: PC9
# Assay: area under confluence curve of osimertinib + compound combination regimen (DTP regrowth); compare to osimertinib-only DTP control AUC of the same experiment (AUC (confluence x time, arbitrary))
# Description: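 compare to osimertinib-only DTP control AUC of the same experiment; Long-term drug-tolerant persister (DTP) screen in EGFR-mutant NSCLC cell lines in 48-well plates. The test compound was given at one fixed dose with osimertinib, either upfront (from day 0 to the DTP stage at 10-21 days, then drug-free medium) or sequentially (osimertinib alone to the DTP stage, then the test compound). IncuCyte confluence was tracked until osimertinib-only controls regrew, and AUC was computed in Prism. AUC scale depends on experiment duration, so each row carries the same-experiment osimertinib-only DTP and DMSO control AUCs; combination activity = control minus combo AUC. Osimertinib dose not stated.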
# [1] = test compound dose 300 nM, dosing schedule: sequential, osimertinib-only DTP control AUC in same experiment: 29087, DMSO control AUC in same experiment: 30008
# [2] = test compound dose 300 nM, dosing schedule: upfront, osimertinib-only DTP control AUC in same experiment: 34430, DMSO control AUC in same experiment: 30008
# [3] = test compound dose 1000 nM, dosing schedule: sequential, osimertinib-only DTP control AUC in same experiment: 15001, DMSO control AUC in same experiment: 22064
# [4] = test compound dose 1000 nM, dosing schedule: upfront, osimertinib-only DTP control AUC in same experiment: 24924, DMSO control AUC in same experiment: 22064
structure (smiles),measurement,setting,value
C[C@@]1(C(=O)Nc2ccc(F)nc2)CCCN1c1nc(Nc2cc(C3CC3)n[nH]2)c2cccn2n1 + C=CC(=O)Nc1cc(Nc2nccc(-c3cn(C)c4ccccc34)n2)c(OC)cc1N(C)CCN(C)C [osimertinib],area under confluence curve,"test compound dose 100 nM, dosing schedule: sequential, osimertinib-only DTP control AUC in same experiment: 1963, DMSO control AUC in same experiment: 30580",219 ± 17
same,area under confluence curve,"test compound dose 100 nM, dosing schedule: sequential, osimertinib-only DTP control AUC in same experiment: 12502, DMSO control AUC in same experiment: 49143",7400
same,area under confluence curve,"test compound dose 100 nM, dosing schedule: sequential, osimertinib-only DTP control AUC in same experiment: 14708, DMSO control AUC in same experiment: 21341",3460
same,area under confluence curve,"test compound dose 100 nM, dosing schedule: upfront, osimertinib-only DTP control AUC in same experiment: 8618, DMSO control AUC in same experiment: 30580",4520 ± 430
same,area under confluence curve,"test compound dose 100 nM, dosing schedule: upfront, osimertinib-only DTP control AUC in same experiment: 21313, DMSO control AUC in same experiment: 21341",7730
same,area under confluence curve,"test compound dose 100 nM, dosing schedule: upfront, osimertinib-only DTP control AUC in same experiment: 28310, DMSO control AUC in same experiment: 49143",13100
CCN1CCN(Cc2ccc(Nc3ncc(F)c(-c4cc(F)c5nc(C)n(C(C)C)c5c4)n3)nc2)CC1 [Abemaciclib] + C=CC(=O)Nc1cc(Nc2nccc(-c3cn(C)c4ccccc34)n2)c(OC)cc1N(C)CCN(C)C [osimertinib],area under confluence curve,"test compound dose 100 nM, dosing schedule: sequential, osimertinib-only DTP control AUC in same experiment: 10725, DMSO control AUC in same experiment: 30578",2310
same,area under confluence curve,"test compound dose 100 nM, dosing schedule: sequential, osimertinib-only DTP control AUC in same experiment: 15163, DMSO control AUC in same experiment: 28684",7750
same,area under confluence curve,"test compound dose 100 nM, dosing schedule: sequential, osimertinib-only DTP control AUC in same experiment: 23366, DMSO control AUC in same experiment: 88996",7100
same,area under confluence curve,"test compound dose 100 nM, dosing schedule: upfront, osimertinib-only DTP control AUC in same experiment: 10245, DMSO control AUC in same experiment: 30578",6070
same,area under confluence curve,"test compound dose 100 nM, dosing schedule: upfront, osimertinib-only DTP control AUC in same experiment: 21337, DMSO control AUC in same experiment: 28684",15800
same,area under confluence curve,"test compound dose 100 nM, dosing schedule: upfront, osimertinib-only DTP control AUC in same experiment: 29852, DMSO control AUC in same experiment: 88996",6410
Nc1ccc(/C=C/C(=O)NCc2cc3cc(-c4ccc(C(=O)N5CCC(F)(F)CC5)cc4)cc(-c4ccc(F)cc4)c3o2)cn1 + C=CC(=O)Nc1cc(Nc2nccc(-c3cn(C)c4ccccc34)n2)c(OC)cc1N(C)CCN(C)C [osimertinib],area under confluence curve,"test compound dose 100 nM, dosing schedule: sequential, osimertinib-only DTP control AUC in same experiment: 14258, DMSO control AUC in same experiment: 21913",6800
same,area under confluence curve,"test compound dose 100 nM, dosing schedule: upfront, osimertinib-only DTP control AUC in same experiment: 21499, DMSO control AUC in same experiment: 21913",12200
Nc1nc(Nc2ccc3c(c2)CCC(N2CCCC2)CC3)nn1-c1cc2c(nn1)-c1ccccc1CCC2 (stereo not given) + C=CC(=O)Nc1cc(Nc2nccc(-c3cn(C)c4ccccc34)n2)c(OC)cc1N(C)CCN(C)C [osimertinib],area under confluence curve,"test compound dose 300 nM, dosing schedule: sequential, osimertinib-only DTP control AUC in same experiment: 11273, DMSO control AUC in same experiment: 20197",6530
same,area under confluence curve,[1],12100
same,area under confluence curve,"test compound dose 300 nM, dosing schedule: upfront, osimertinib-only DTP control AUC in same experiment: 13449, DMSO control AUC in same experiment: 20197",7530
same,area under confluence curve,[2],11700
Cc1c[nH]c2nc(Nc3ccc(N4CCN(C)CC4)c(F)c3)nc(-c3cccc(CC#N)c3)c12 + C=CC(=O)Nc1cc(Nc2nccc(-c3cn(C)c4ccccc34)n2)c(OC)cc1N(C)CCN(C)C [osimertinib],area under confluence curve,"test compound dose 300 nM, dosing schedule: sequential, osimertinib-only DTP control AUC in same experiment: 12535, DMSO control AUC in same experiment: 43316",1010
same,area under confluence curve,"test compound dose 300 nM, dosing schedule: sequential, osimertinib-only DTP control AUC in same experiment: 15163, DMSO control AUC in same experiment: 28684",4860
same,area under confluence curve,[1],25200
same,area under confluence curve,"test compound dose 300 nM, dosing schedule: upfront, osimertinib-only DTP control AUC in same experiment: 15354, DMSO control AUC in same experiment: 43316",3200
same,area under confluence curve,"test compound dose 300 nM, dosing schedule: upfront, osimertinib-only DTP control AUC in same experiment: 21337, DMSO control AUC in same experiment: 28684",6800
same,area under confluence curve,[2],25900
Cc1nc(N2CCC3(CC2)CO[C@@H](C)[C@H]3N)c(CO)nc1-c1cccc(Cl)c1Cl + C=CC(=O)Nc1cc(Nc2nccc(-c3cn(C)c4ccccc34)n2)c(OC)cc1N(C)CCN(C)C [osimertinib],area under confluence curve,"test compound dose 1000 nM, dosing schedule: sequential, osimertinib-only DTP control AUC in same experiment: 10671, DMSO control AUC in same experiment: 21678",9600
same,area under confluence curve,"test compound dose 1000 nM, dosing schedule: sequential, osimertinib-only DTP control AUC in same experiment: 13130, DMSO control AUC in same experiment: 20567",7660
same,area under confluence curve,"test compound dose 1000 nM, dosing schedule: upfront, osimertinib-only DTP control AUC in same experiment: 18577, DMSO control AUC in same experiment: 20567",13500
same,area under confluence curve,"test compound dose 1000 nM, dosing schedule: upfront, osimertinib-only DTP control AUC in same experiment: 19512, DMSO control AUC in same experiment: 21678",10500
Cc1cc2cc(C(=O)c3cnn(-c4cnc(Oc5c(F)cccc5F)cc4C)c3N)[nH]c2cc1NS(C)(=O)=O + C=CC(=O)Nc1cc(Nc2nccc(-c3cn(C)c4ccccc34)n2)c(OC)cc1N(C)CCN(C)C [osimertinib],area under confluence curve,"test compound dose 1000 nM, dosing schedule: sequential, osimertinib-only DTP control AUC in same experiment: 10968, DMSO control AUC in same experiment: 21594",7640
same,area under confluence curve,"test compound dose 1000 nM, dosing schedule: upfront, osimertinib-only DTP control AUC in same experiment: 17834, DMSO control AUC in same experiment: 21594",9050
CN(C)C/C=C/C(=O)Nc1ccc(C(=O)Nc2cccc(Nc3ncc(Cl)c(-c4c[nH]c5ccccc45)n3)c2)cc1 + C=CC(=O)Nc1cc(Nc2nccc(-c3cn(C)c4ccccc34)n2)c(OC)cc1N(C)CCN(C)C [osimertinib],area under confluence curve,"test compound dose 1000 nM, dosing schedule: sequential, osimertinib-only DTP control AUC in same experiment: 11414, DMSO control AUC in same experiment: 31219",12600
same,area under confluence curve,"test compound dose 1000 nM, dosing schedule: upfront, osimertinib-only DTP control AUC in same experiment: 18848, DMSO control AUC in same experiment: 31219",21300
CCN(c1cc(-c2ccc(CN3CCOCC3)cc2)cc(C(=O)NCc2c(C)cc(C)[nH]c2=O)c1C)C1CCOCC1 [Tazemetostat] + C=CC(=O)Nc1cc(Nc2nccc(-c3cn(C)c4ccccc34)n2)c(OC)cc1N(C)CCN(C)C [osimertinib],area under confluence curve,"test compound dose 1000 nM, dosing schedule: sequential, osimertinib-only DTP control AUC in same experiment: 14030, DMSO control AUC in same experiment: 30326",11100
same,area under confluence curve,"test compound dose 1000 nM, dosing schedule: upfront, osimertinib-only DTP control AUC in same experiment: 20885, DMSO control AUC in same experiment: 30326",16200
CCc1cc2c(cc1N1CCC(N3CCOCC3)CC1)C(C)(C)c1[nH]c3cc(C#N)ccc3c1C2=O [Alectinib] + C=CC(=O)Nc1cc(Nc2nccc(-c3cn(C)c4ccccc34)n2)c(OC)cc1N(C)CCN(C)C [osimertinib],area under confluence curve,[3],12500
same,area under confluence curve,[4],10800
C[C@@H](Oc1cc(-c2cnn(C3CCNCC3)c2)cnc1N)c1c(Cl)ccc(F)c1Cl [Crizotinib] + C=CC(=O)Nc1cc(Nc2nccc(-c3cn(C)c4ccccc34)n2)c(OC)cc1N(C)CCN(C)C [osimertinib],area under confluence curve,[3],8360
same,area under confluence curve,[4],7510
COc1cc2nc(C)nc(N[C@H](C)c3cc(N)cc(C(F)(F)F)c3)c2cc1O[C@H]1CCOC1 + C=CC(=O)Nc1cc(Nc2nccc(-c3cn(C)c4ccccc34)n2)c(OC)cc1N(C)CCN(C)C [osimertinib],area under confluence curve,"test compound dose 1000 nM, dosing schedule: sequential, osimertinib-only DTP control AUC in same experiment: 15163, DMSO control AUC in same experiment: 28684",11600
same,area under confluence curve,"test compound dose 1000 nM, dosing schedule: upfront, osimertinib-only DTP control AUC in same experiment: 21337, DMSO control AUC in same experiment: 28684",11000
